The values below come from PubChem BioAssay AID1490 (National Center for Advancing Translational Sciences (NCATS), 2009).

Where “and” joins values, the source holds several entries; their conditions need not be identical. Equal values may be shown once. Hit rate of the full screen: of about 310,000 compounds, about 11,000 (3.5%) were called active. Another 4% or so got no clear call; they are omitted. Shown is part of a subset that was picked to be rich in actives. Unmarked numbers belong to inactive results. Calls come from the whole dose curve; as a rule, active = well fitted inhibition curve with a large enough effect; inconclusive = small, poorly fitted or top-dose-only effect, or another doubt; inactive = no such curve, though single readings can be large or run the other way.
Potency is the fitted concentration of half-maximal effect.

This assay has as its target 4'-phosphopantetheinyl transferase ffp (Bacillus subtilis) (UniProt Q9F4F7). The assay can be described thus: qHTS Assay for Inhibitors of Bacillus subtilis Sfp phosphopantetheinyl transferase (PPTase).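 For largest response in the series, negative = inhibition: 0% = enzyme reaction without inhibitor and -100% = no enzyme wells.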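 Note: the enzyme is Sfp with the accession as filed and its product quenches rhodamine fluorescence.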 The note with it: Biochemical Sfp PPTase activity. The gist of the method: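 With Hepes-Na pH 7.6 buffer containing 10 mM MgCl2, Sfp (15 nM) modified BHQ-2-YbbR (12.5 uM) using rhodamine-CoA (5 uM). Two reads 30 minutes apart at 525/598 nm yielded each well's rate.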
Turning to `Cc1sc(NC(=O)C2C3CCC(O3)C2C(=O)O)c(C(=O)OC(C)C)c1-c1ccc(Cl)cc1` (stereo not drawn), the Potency was 56.2 µM (active).
On to `O=C(Nc1ccc(-n2cccn2)cc1)C1CCN(Cc2ccsc2)CC1`, for which the largest response in the series, negative = inhibition was -0.783%.
On to `Cc1ccc(OC(=O)c2c(C)nn(-c3ccccc3)c2C)cc1`, for which the largest response in the series, negative = inhibition was -5.58%.
With `COc1c(O)cc2oc(-c3ccc(O)c(O)c3)cc(=O)c2c1O`, the Potency is 50.1 µM (active).
Regarding `Cc1ccc(S(=O)(=O)NCC2CCC(C(=O)N3CCOCC3)CC2)cc1` (stereo not drawn), the largest response in the series, negative = inhibition was 10%.
For `Cc1nc(N2CCOCC2)sc1C(=O)NN`, the Potency was 56.2 µM (active).
As for `CC(=O)c1c(C)[nH]c(=S)c(C#N)c1-c1ccc(F)cc1`, the Potency was 44.7 µM (active).
With `CC(=O)c1ccc(NC(=O)c2ccc(-n3cncn3)c([N+](=O)[O-])c2)cc1`, the largest response in the series, negative = inhibition is -0.369%.
Same read-out and setting: the value for `Cc1ccccc1NC(=O)Cn1cc(C(=O)C2CC2)c2ccccc21` was 16.6%.
On to `CNC(=S)NNC(=O)c1oc2nc(-c3ccccc3)cc(-c3ccco3)c2c1N`, for which the Potency is 12.6 µM (active).
Consider `O=C(Oc1ccc(C(=S)N2CCOCC2)cc1)c1ccc(F)cc1`, for which the Potency was 50.1 µM (active).
On to `COc1ccccc1N1CCN(/N=C/c2ccc(O)cc2O)CC1`, for which the largest response in the series, negative = inhibition is -7.55%.
For the compound `Cc1ccc(OCC(=O)Nc2ccc(N3CCN(C(=O)c4ccco4)CC3)cc2)c(C)c1`, the largest response in the series, negative = inhibition is -9.57%.
The same measure, in the same setting: the value for `Cc1cc([N+](=O)[O-])c(N2CCC[C@@H]2C(=O)O)c([N+](=O)[O-])c1` was 0.854%.
Take `Cn1cccc1-c1nc2ccccc2n1C`: the largest response in the series, negative = inhibition is 1.06%.
Still for that read-out and setting: as for `CCOC(=O)C1(Cc2ccccc2C)CCCN(C(=O)CN2C(=O)CSC2=O)C1` (stereo not drawn), the figure is 3.9%; as for `COc1ccc(NC(=O)C2C3CCC(O3)C2C(=O)O)cc1OC` (stereo not drawn), -8.26%.
In the case of `COc1cccc(CNS(=O)(=O)c2ccc3c(c2)CC(C)N3C(=O)C2CCC2)c1` (stereo not drawn), the largest response in the series, negative = inhibition was 20.3%.
`CC(Sc1nnc2c(n1)C1CCC2(C)C1(C)C)C(=O)Nc1ccccc1` (stereo not drawn): the largest response in the series, negative = inhibition is 6.3%.
Consider `COc1cc(Cl)ccc1OCc1cc(C(=O)N(C)CCc2c(C)n[nH]c2C)no1`, for which the largest response in the series, negative = inhibition is 11.4%.
For `CCCCn1c(N)c(N(CCOC)C(=O)c2oc3ccc(OC)cc3c2C)c(=O)[nH]c1=O`, the largest response in the series, negative = inhibition is 15.3%.
In the case of `O=C(O)CC/C(=C\c1cc2c(cc1Br)OCO2)c1nc2ccccc2s1`, the Potency is 50.1 µM (active).
As to `CCN(CC)CCC(c1ccc2c(c1)OCO2)c1c(OC)cc(OC)c2c(-c3ccccc3)cc(=O)oc12` (stereo not drawn), the largest response in the series, negative = inhibition is -27% and -23.4%.
Regarding `C#CC(C)(C)NC(=O)c1cnc(-c2ccccc2)nc1-c1ccccc1`, the largest response in the series, negative = inhibition is 8.13%.
For the compound `Cc1ccc(CNC(=O)CCC(=O)N2CC(C)Sc3ccccc32)cc1` (stereo not drawn), the largest response in the series, negative = inhibition is 23.4%.
On the same count and under the same terms, as for `CC(=O)N1Cc2ccccc2CC1C(=O)O` (stereo not drawn), the figure is 6.16%.
`CC(C)C[C@H]1CN=C(Nc2ccccc2)N1CC1CCCCC1`: the largest response in the series, negative = inhibition is 6.04%.
With `CS(=O)(=O)c1ccccc1C(=O)Nc1ccc2sccc2c1`, the largest response in the series, negative = inhibition was 8.96%.
`O=S(=O)(c1cc(Cl)ccc1Cl)N1CCN(Cc2ccco2)CC1`: the largest response in the series, negative = inhibition was 22.5%.
For `COc1ccc(N2CCN(c3ccc([N+](=O)[O-])cc3Cl)CC2)cc1`, the largest response in the series, negative = inhibition was 2.35%.
Regarding `CC(C)(C)c1cc(=O)n2c(nc3ccccc32)[nH]1`, the largest response in the series, negative = inhibition is 30.5%.
As for `COC(=O)C1=C(N)Oc2cc(C)[nH]c(=O)c2C1c1ccc(Cl)cc1` (stereo not drawn), the largest response in the series, negative = inhibition is 1.3%.
Still for that read-out and setting: as for `CCOC(=O)CSC1=C(C#N)C(c2sccc2C)CC(=O)N1` (stereo not drawn), the figure is 10.2%.
Consider `CCCCN=C1N/C(=C\c2ccco2)C(=O)N1c1ccccc1`, for which the Potency was 56.2 µM (active).
Consider `COC(=O)c1c(NC(=O)C(=O)N2CCCCC2)sc2c1CC(C)(C)OC2`, for which the largest response in the series, negative = inhibition is -1.3%.
Take `Cc1ccc(/C([O-])=C(/C(=S)NCc2ccco2)[n+]2ccccc2)cc1[N+](=O)[O-]`: the Potency was 25.1 µM (active).
Take `O=S(=O)(c1ccccc1)N(Cc1cccc(F)c1)c1ccccc1`: the largest response in the series, negative = inhibition is 13.8%.
Still for that read-out and setting: as for `CN1CCN(Cc2c(C(=O)N3CCc4ccccc4C3)nc3ccc(Cl)cn23)CC1`, the figure is -5.24%.
On the same count and under the same terms, the value for `Cc1coc2c1c(C)cc1oc(=O)c(CC(=O)NCC(=O)N[C@H](C(=O)O)C(C)C)c(C)c12` was 1.89%; that for `CC1C(=O)Nc2ccccc2N1C(=O)c1ccc(F)cc1F` (stereo not drawn) was 9.39%.
Same read-out and setting: the value for `Cc1ccc(C2C3=C(Nc4[nH]n(-c5ccccc5)c(=O)c42)c2ccccc2C3=O)cc1` (stereo not drawn) was -4.89%.
As for `Cc1cccc(NC(=S)NC(=O)c2ccc(Br)o2)c1`, the largest response in the series, negative = inhibition was -10.9%.
Still for that read-out and setting: as for `COC(=O)[C@@]1(Cc2ccc(F)cc2)[C@H]2c3cc(C(=O)N(C)C)n(CCc4c[nH]c5ccc(OC)cc45)c3C[C@H]2CN1C(=O)c1ccccc1`, the figure is 0.76%.
On the same count and under the same terms, as for `C=CCn1cnc2scc(-c3ccccc3)c2c1=O`, the figure is 10.8%; as for `CCc1cccc(C)c1N1C(=O)CN(Cc2ccccc2)C1=S`, 13.8%; as for `COc1ccc(OC)c(-n2c(-c3ccn[nH]3)n[nH]c2=S)c1`, -5.99%.
Still for that read-out and setting: as for `C=CCn1c(C)cc(C(=O)CN2C(=O)c3ccccc3C2=O)c1C`, the figure is 1.15%; as for `COC(=O)C1=C(C)NC(=O)NC1/C=C/c1ccccc1` (stereo not drawn), 6.06%.
Regarding `CCCC(C(=O)NC1CCCC1)N(C(=O)Cn1nnc(-c2ccc(C)o2)n1)c1cccc(O)c1` (stereo not drawn), the largest response in the series, negative = inhibition was -2.43%.
Take `c1ccc(-c2ccccc2OCCN2CCCCC2)cc1`: the largest response in the series, negative = inhibition is -19%.
With `CNS(=O)(=O)c1ccc(NC(=O)Nc2ccc3c(c2)OCO3)cc1`, the largest response in the series, negative = inhibition was -9.71%.
On the same count and under the same terms, as for `Cc1cccc(C)c1NC(=O)C1CCCN1C(=O)OC(C)(C)C` (stereo not drawn), the figure is 0.244%; as for `COc1cccc(OCc2cc(C(=O)N3CCN(C(=O)c4ccco4)CC3)no2)c1`, 10.6%.
Turning to `COc1cc2c(cc1OC)[C@@H](Cc1cc(OC)c(OC)c(OC)c1)[N+](C)(CCCOC(=O)CC/C=C/CCC(=O)OCCC[N+]1(C)CCc3cc(OC)c(OC)cc3[C@H]1Cc1cc(OC)c(OC)c(OC)c1)CC2` (stereo partly drawn), the largest response in the series, negative = inhibition is -3.12%.
Regarding `O=C(Nc1sc2c(c1-c1nc3ccccc3[nH]1)CCCC2)C1CC1`, the largest response in the series, negative = inhibition was 11.4%.
As to `CN(C)CCNc1ccc(-c2n[nH]c(=O)c3ccccc23)cc1[N+](=O)[O-]`, the largest response in the series, negative = inhibition was 16.7%.
Regarding `Cc1ccc(NS(=O)(=O)c2cn(C)c(=O)n(C)c2=O)c(C)c1`, the largest response in the series, negative = inhibition is 8.01%.
For the compound `CC(=O)Nc1ccc(OCC(=O)NCc2ccc(C)cc2)cc1`, the largest response in the series, negative = inhibition is 11.1%.
Turning to `CC1CN(C(=S)Nc2ccccc2F)CC(C)O1` (stereo not drawn), the largest response in the series, negative = inhibition was -11.5%.
For `CC(=O)c1ccc(S(=O)(=O)NCc2nnnn2-c2ccccc2)cc1`, the largest response in the series, negative = inhibition was 25.6%.
With `CCOc1ccccc1NS(=O)(=O)c1c[nH]c(C(=O)OC)c1`, the largest response in the series, negative = inhibition was 4.59%.
Take `O=c1nc(N/N=C/c2ccco2)cn[nH]1`: the Potency was 31.6 µM (active).
On to `CNC(=O)c1c(NC(NC(=O)c2ccco2)C(=O)c2ccc(Cl)cc2)sc2c1CCCC2` (stereo not drawn), for which the Potency was 25.1 µM (active).
For `NS(=O)(=O)c1ccc(NC(=S)NNC(=O)c2cccs2)cc1`, the Potency was 15.8 µM (active).
As to `CCOc1cccc(-c2nnc(SCC(=O)NC3CC3)n2C)c1`, the largest response in the series, negative = inhibition is 3.79%.
On the same count and under the same terms, as for `COc1ccccc1NC(=O)C(C)OC(=O)CC1CCCC1` (stereo not drawn), the figure is 16.2%.
`COc1ccc(-c2nc3c(c4c2C[C@H](c2ccccc2)OC4)CN(C(=O)C2CC2)CC3)c(C)c1`: the largest response in the series, negative = inhibition was 12.8%.
As for `COc1ccc(N2CCN(Cc3ccc(Br)s3)CC2)cc1`, the Potency is 39.8 µM (active).
Turning to `COc1cccc(/C(C)=N/Nc2ncc(Cl)cc2Cl)c1`, the Potency was 56.2 µM (active).
As to `CCCOc1cccc(C(=O)NCCCNC(=O)c2cccnc2)c1`, the largest response in the series, negative = inhibition is 1.7%.
As for `NS(=O)(=O)c1ccc(CCNC(=S)Nc2ccc(S(N)(=O)=O)cc2)cc1`, the Potency is 20 µM (active).
On to `c1ccc(Nc2n[nH]nc2-c2ccccc2)cc1`, for which the largest response in the series, negative = inhibition was 1.39%.
Same read-out and setting: as for `COc1ccc(NC(=O)N2CCCC2C(=O)NCc2ccccc2Cl)cc1` (stereo not drawn), the figure is 1.27%.
Turning to `Cc1nc(NC(=O)c2ccc3c(c2)OCCO3)ccc1Br`, the largest response in the series, negative = inhibition is -0.776%.
For `CCCCCCC(=O)N(O)C1CC(=O)N(c2ccccc2)C1=O` (stereo not drawn), the Potency was 7.08 µM (active).
Turning to `COc1ccc(C)cc1NC(=S)N1CCOCC1`, the largest response in the series, negative = inhibition was 3.26%.
As for `CC(=O)Nc1cccc(-c2csc(Nc3cccc(C)n3)n2)c1`, the Potency was 79.4 µM (active).
As to `Cc1ccc(C)c(SCc2nc3sc(C(=O)O)c(C)c3c(=O)[nH]2)c1`, the largest response in the series, negative = inhibition is -17.2%.
Still for that read-out and setting: as for `CCN(CC)C(=O)COc1coc(CN2CCN(Cc3ccccc3)CC2)cc1=O`, the figure is 12.6%.
`O=S(=O)(c1cccc(Cn2nnc(-c3ccc(F)cc3)n2)c1)N1CCOCC1`: the largest response in the series, negative = inhibition was 3.33%.
As for `S=C(Nc1cccc(Cl)c1)Nc1ccc2c(c1)OCCO2`, the largest response in the series, negative = inhibition is -5.75%.
For the compound `C/C=C(/C)C(=O)Nc1cccc(C2=NOC3(C2)C[C@@H](C(N)=O)N(C(=O)C2(C)CC2)C3)c1` (stereo partly drawn), the largest response in the series, negative = inhibition was -3.68%.
Still for that read-out and setting: the value for `O=C1c2ccccc2C(=O)N1c1cccc2ccccc12` was 4.99%.
With `CC(C)c1ccc(NC(=S)NNc2ccc(Cl)c(C(=O)O)c2)cc1`, the largest response in the series, negative = inhibition is -24.2%.
As to `CCc1ccccc1NC(=O)c1ccc2c(c1)CCN2S(C)(=O)=O`, the largest response in the series, negative = inhibition was 10.6%.
Same read-out and setting: the value for `CC(C)[C@@H](OCc1ccccc1)[C@H](C)/C=N\OC[C@@H](C)[C@H](OCc1ccccc1)C(C)C` was 6.88%; that for `Cc1ccc(/C=N/NC(=O)CSc2nc3ccccc3o2)cc1` was -16.9%; that for `O=C(NCCNc1ccc([N+](=O)[O-])cc1Cl)c1ccccc1F` was 13.9%.
On the same count and under the same terms, the value for `Cn1c(SCc2c(F)cccc2Cl)nnc1-c1cnccn1` was -5.8%; that for `NS(=O)(=O)c1cccc(NC(=O)CN2CCCc3ccccc32)c1` was 17%.
As for `Cc1cccc(NC(=O)c2sc3nc(N4CCOCC4)c4c(c3c2N)CCCC4)c1`, the Potency was 17.8 µM (active).
As to `C/C=C/C(=O)Nc1nnc(C(C)C)s1`, the largest response in the series, negative = inhibition was -3.92%.
For `CC(=O)Oc1cccc(C(=O)Nc2ccccc2NC(=O)c2cccc(OC(C)=O)c2)c1`, the largest response in the series, negative = inhibition is 11.7%.
